Mtb MbtI inh: MbtI salicylate synthase inhibitors, primary screen, biochemical, fluorescence intensity. inhibition, % (test concentration not listed). 0.89% of 100,000 active. P9WFX0. purified MbtI enzyme, fluorescence intensity read-out; in the data active means inhibition mostly above about 56%, no sharp cut-off; inactive means mostly below about 77%
Target sequence (P9WFX0 whole entry, looked up): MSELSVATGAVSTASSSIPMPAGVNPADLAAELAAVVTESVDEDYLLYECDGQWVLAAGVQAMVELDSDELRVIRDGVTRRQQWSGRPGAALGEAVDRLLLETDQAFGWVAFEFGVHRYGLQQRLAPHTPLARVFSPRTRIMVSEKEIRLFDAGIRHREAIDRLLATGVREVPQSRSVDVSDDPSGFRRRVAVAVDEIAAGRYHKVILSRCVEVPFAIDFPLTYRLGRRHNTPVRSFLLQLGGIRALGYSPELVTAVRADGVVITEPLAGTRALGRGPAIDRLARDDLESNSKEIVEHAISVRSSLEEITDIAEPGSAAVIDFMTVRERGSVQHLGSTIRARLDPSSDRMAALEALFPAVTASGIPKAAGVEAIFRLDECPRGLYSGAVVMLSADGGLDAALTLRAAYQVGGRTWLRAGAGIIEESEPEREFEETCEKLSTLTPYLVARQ
Mtb MenB inh: M. tuberculosis MenB inhibitors, primary screen, biochemical, absorbance | 1,4-dihydroxy-2-naphthoyl-CoA synthase (Mycobacterium tuberculosis (strain ATCC 25618 / … | MenB enzyme assay, absorbance read-out | inhibition, % (concentration not given with the values) | 0.43% of 100,000 active | AID 540299, 2011; in the data active means inhibition above about 21%, passing the limit was not always enough
PV pol inh: poliovirus RdRp elongation inhibitors, primary screen, biochemical, fluorescence polarization, total intensity | Genome polyprotein (Poliovirus type 1 (strain Mahoney)), P03300 | poliovirus polymerase elongation; stronger effect = lower value | % elongation, % (compound at 16.7 µg/mL) | 0.66% of 150,000 active; in the data active means % elongation below about 90%
Each line names hits and unclear results; the compound was inactive in the other large screens; ! = repeats disagree. A selection: hits, their analogues and other compounds. The true share with any hit is near 1.4%.

COc1ccc(C(=O)COC(=O)c2ccc(NC(C)=O)cc2)c(OC)c1	none
N/C(=N\NS(=O)(=O)c1ccccc1)c1ccccn1	none
Cc1nc(-c2ccccc2)cc(=O)[nH]1	Mtb MenB inh 36.5
CC(=O)Nc1sc(C)c(C)c1C(=O)OCC(=O)c1cc(C)n(-c2ccc3c(c2)OCCO3)c1C	none
CCC(C)NC(=O)CSc1nnc(Nc2ccc(C(C)C)cc2)s1 (stereo not given)	none
O=C1CCCCCN1C(=O)c1ccccc1	none
O=C(NCc1ccccc1)c1ccco1	none
CCOC(=O)c1sc2nc(C)cc(C)c2c1NC(=O)c1cccs1	none
O=c1ccc2cc3c([nH]c4ccc(Br)cc43)oc-2c1O	Mtb MbtI inh 96.8
COC(=O)c1cc2c(ccn2-c2ccc(F)cc2)n1CC(=O)c1ccc(OC)cc1	none
CCOc1ccc(S(=O)(=O)c2cn(Cc3ccc(C)cc3)c3ccc(OC)cc3c2=O)cc1	PV pol inh 90 (no result: Mtb MbtI inh, Mtb MenB inh)
CCn1cc2c(n1)-c1c(oc(C(=O)Nc3ccc(Br)cc3F)c1C)CC2	PV pol inh 53 (no result: Mtb MbtI inh, Mtb MenB inh)
O=C1NC(=O)C(=Cc2ccc(Br)cc2)C(=O)N1	none (no result: Mtb MbtI inh)
CCCCN(C)Cc1cccc(OC)c1OC	none
CC(=O)N(C)CP(=O)(O)CN1CCCC1=O	none (no result: Mtb MbtI inh)
O=C(O)C1CSC(c2ccncc2)=N1 (stereo not given)	Mtb MenB inh 90
COCCNC(=O)CCC(=O)NNc1nc2ccccc2c2nc(C)nn12	PV pol inh 30.0 (no result: Mtb MbtI inh, Mtb MenB inh)
CC1Cc2ccccc2N1C(=O)/C=C/c1cccc(F)c1 (stereo not given)	none
CC1=NN(c2ccccc2)C(=O)C1(C)N (stereo not given)	none
Cc1cc(N2CCCC2)ccc1/C=C/C1=CCN(C)CC1	PV pol inh 64.0
CC(C)Cc1nnc(NC(=O)CCCN2C(=O)CCC2=O)s1	none
Cc1ccc(C(=O)O)cc1-n1c(C)ccc1C	none (no result: Mtb MenB inh, PV pol inh)
Nc1cccc2c1C(=O)N(C(=O)/C=C/c1cccc(F)c1)C2=O	PV pol inh 82.0
O=C(O)c1ccccc1N(Cc1ccccc1)C(=O)c1ccccc1O	none
Cc1ccc(Nc2nc(Nc3ccc(C)cc3)nc(Sc3ncn[nH]3)n2)cc1	none (no result: Mtb MbtI inh)
O=c1[nH][nH]c(=S)n1C1CC1	Mtb MbtI inh 71.2, Mtb MenB inh 37.9!
O=C(O)c1cc(=O)c2cc(Br)ccc2o1	none (no result: Mtb MbtI inh)
CC1CCCC(NCC(O)COCc2ccc3c(c2)OCO3)C1C (stereo not given)	none
COc1ccc(/C=N/n2cn[nH]c2=S)cc1	Mtb MbtI inh 71
Cn1c(SCc2ccccc2)nnc1C1CCCN(C(=O)Cc2ccc3c(c2)OCO3)C1 (stereo not given)	none
COc1ccc(NC(=O)c2oc3ccccc3c2NC(=O)Cc2coc3c(C)c(C)ccc23)cc1	PV pol inh -10.0 (no result: Mtb MbtI inh, Mtb MenB inh)
CC1=C(C#N)C(c2ccc(CN3C(=O)c4ccccc4C3=O)o2)C2=C(CCCC2=O)N1 (stereo not given)	none
COc1ccc(S(=O)(=O)n2nnc3ccccc32)cc1C(C)(C)C	none
Cc1cccc(-c2nnc(C3CCN(S(=O)(=O)Cc4ccccc4)CC3)o2)c1	Mtb MbtI inh 72
COc1ccc(S(=O)(=O)c2cn(Cc3ccccc3)c3ccc(OC)cc3c2=O)cc1	none (no result: Mtb MbtI inh, Mtb MenB inh)
CNC(=S)N/N=C/c1cccc(Cl)c1	PV pol inh 13
COc1cc(CN2CC=C(c3ccc(F)cc3)CC2)cc2c1OCO2	none
CCOC(=O)c1c(Nc2ccc(OC)c(Cl)c2)n[nH]c1C	Mtb MbtI inh 87.8
O=c1c2c(nc3n1CCC3)sc1c(O)c(Br)ccc12	Mtb MenB inh 38
CC(C)c1ccc(-n2c(=O)[nH]c3ccccc3c2=O)cc1	PV pol inh 73.0
S=c1[nH]nc(Cc2ccsc2)n1Cc1ccccc1	none
COC(=O)C(C)N1C(=O)S/C(=C/c2ccc(N3CCCCCC3)o2)C1=O (stereo not given)	Mtb MbtI inh 53
Cc1n[nH]c(=S)n1Cc1ccccc1	none
Cc1cc(F)c(F)c(C(=O)n2ccnc2)c1Cl	none (no result: Mtb MbtI inh)
Fc1ccc(C(c2nnnn2Cc2ccccc2)N2CCSCC2)cc1 (stereo not given)	none
N#CSc1c(Cl)nc2sccn12	Mtb MbtI inh 65, PV pol inh 85 (no result: Mtb MenB inh)
O=C(O)C1CSC(c2cccnc2)=N1 (stereo not given)	none (no result: Mtb MenB inh, PV pol inh)
S=c1[nH]c2c(s1)sc1ccccc12	Mtb MbtI inh 91
CN(Cc1ccccc1)Cn1c(=S)oc2ccc(Cl)cc21	none
Cc1ccnc(NC(=O)c2ccc3c(c2)C(=O)N(Cc2ccco2)C3=O)c1	none
CC(Sc1ccccc1)C(=O)NCc1ccco1 (stereo not given)	none
CCCCN(CC)S(=O)(=O)c1ccc(C(=O)N=c2sc(C(=O)OCC)c(C)n2C)cc1	none
COc1ccc(C(=O)NC(C(=O)Nc2ccc3c(c2)OCO3)C(C)C)cc1 (stereo not given)	none
O=C1c2ccccc2C(=O)N1CC1=NCCc2ccccc21	none
Cc1ccc(S(=O)(=O)N(O)c2ccc(Cl)cc2)cc1	Mtb MbtI inh 82.5 (no result: Mtb MenB inh)
CC12CCC(=O)N1C(C(=O)NCC13CC4CC(CC(C4)C1)C3)CS2 (stereo not given)	none
Cc1cc(Br)ccc1NC(=O)c1sc2nc3n(c(=O)c2c1C)CCCC3	none (no result: Mtb MbtI inh, Mtb MenB inh)
N#CCC(=O)Nc1ccc(C(=O)Nc2cccc(Cl)c2)cc1	none
O=C(NC1CC1)c1cccc(NC(C(=O)N2CCOCC2)c2ccccc2)c1 (stereo not given)	none
Cc1ccc(S(=O)(=O)Cc2ccc(N)cc2)cc1	none
CS(=O)(=O)N1CCN(C(=S)Nc2cccc3ccccc23)CC1	none
Cc1nnc(C)c2c(C)n(-c3ccc4c(c3)OCO4)c(C)c12	none
O=C(NCCC(=O)N1CCN(C(=O)c2cccs2)CC1)Nc1ccccc1	none
c1c(SSc2cn3c(n2)CCC3)nc2n1CCC2	Mtb MbtI inh 93.2
Clc1ccc(Cl)c(-c2nn3c(Cn4nnc5ccccc54)nnc3s2)c1	Mtb MbtI inh 93
O=C(CSc1nc2ccccc2s1)NNc1ncnc2c1cnn2Cc1ccccc1	Mtb MbtI inh 56
Cc1ccc(/C=C2\C(=O)ON=C2c2ccccc2)o1	none
CCOCCCNC(=O)c1cc2c(-c3ccc(OC)c(OC)c3)nn(C)c2s1	none (no result: Mtb MbtI inh, Mtb MenB inh)
CCN(c1ccccc1)c1cc(C)c2ccccc2n1	none
CCCn1c(SCc2ccc(C(C)(C)C)cc2)n[nH]c1=O	none
CCS(=O)(=O)c1ccc2oc(SCC(=O)CSc3nc4cc(S(=O)(=O)CC)ccc4o3)nc2c1	Mtb MenB inh 44.7
CN1CCC(N(C)CC(O)COCc2ccccc2Cl)CC1 (stereo not given)	none
Cc1sc2nc(SCC(=O)c3ccc(O)cc3O)[nH]c(=O)c2c1C	Mtb MbtI inh 88, PV pol inh 76
CN(C)C(=S)SSC(=S)N(C)C	Mtb MbtI inh 87
CN(C)CCOC(=O)COc1ccc(Cl)cc1	Mtb MenB inh 68!
O=C1CSCC(=O)N1c1cccnc1	PV pol inh 84
CC(C)c1ccc(Nc2nnns2)cc1	none
COC(=O)Cc1[nH]n(-c2nc3ccccc3s2)c(=O)c1C(C)=O	none (no result: Mtb MbtI inh)
COC(=O)CC1C(=O)NCCN1C(=O)CSc1nc2ccccc2c(=O)n1-c1ccc(C)cc1 (stereo not given)	none
CC1(C)CC(=O)C(C2(O)C(=O)NC(=O)NC2=O)=C(O)C1	PV pol inh 56.0
S=c1nc(CCCCc2nc(=S)[nH][nH]2)[nH][nH]1	Mtb MbtI inh 71.8, PV pol inh 75.0
O=C(O)CSc1ccc2ccccc2c1	none
C=CCn1c(C)c(/C=C/C2=CCN(C)CC2)c2ccccc21	none
O=C(CN1C(=O)c2ccccc2S1(=O)=O)N1N=C(c2ccc(Cl)cc2)CC1c1ccco1 (stereo not given)	none
COc1cc(C#N)ccc1OC(=O)C(CCSC)N1C(=O)c2ccccc2C1=O (stereo not given)	none
Nc1nnc(SCC(=O)NCc2ccco2)s1	none (no result: Mtb MbtI inh)
CN1C(=O)Cc2c1nc(N)c1c(N)nc(N3CCN(C(=O)c4ccco4)CC3)c(C#N)c21	none

Screens (PubChem BioAssay)
